Screens as filed in PubChem BioAssay.
This is a sample that favours compounds with a hit; in the whole collection about 3.1% have one here.
TrxR1 substrate – is turned over as a substrate by rat TrxR1; purified TrxR1 substrate turnover, NADPH consumption readout; Potency, µM (highest dose often 114 µM), for the others: at the top dose activity change, negative = substrate turnover; 0.01% of 390,000 active; AID 588456; further: on the % scale 0 is the no-effect control and ±100 the full control effect; nearly all actives have a fitted effect of over 50% in size
Target sequence (O89049 whole entry, looked up): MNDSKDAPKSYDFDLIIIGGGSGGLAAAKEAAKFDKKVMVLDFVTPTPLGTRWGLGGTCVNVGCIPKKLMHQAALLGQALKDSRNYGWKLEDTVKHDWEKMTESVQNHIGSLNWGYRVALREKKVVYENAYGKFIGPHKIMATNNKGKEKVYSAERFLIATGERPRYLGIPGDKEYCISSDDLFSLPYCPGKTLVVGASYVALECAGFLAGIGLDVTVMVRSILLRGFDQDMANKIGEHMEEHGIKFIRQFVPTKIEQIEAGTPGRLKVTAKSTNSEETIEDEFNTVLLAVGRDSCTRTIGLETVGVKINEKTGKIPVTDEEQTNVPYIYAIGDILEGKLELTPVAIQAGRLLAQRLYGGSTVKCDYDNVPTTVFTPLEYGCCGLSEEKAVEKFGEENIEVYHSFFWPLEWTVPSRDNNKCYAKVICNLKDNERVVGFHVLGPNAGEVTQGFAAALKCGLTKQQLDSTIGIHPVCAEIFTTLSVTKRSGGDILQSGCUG
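Rat TrxR1, dispensed at 90 nM, was prereduced with 400 uM NADPH (final) for 5 min at ~22 deg C, then incubated with compound 15 min before 400 uM selenite. A first-read NADPH fluorescence drop versus no-compound background flagged substrates.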
mIDH1 inhibitor – inhibitors of human mutant IDH1 R132H. O75874. IDH1-R132H enzyme, NADPH consumption, diaphorase/resazurin fluorescence. Potency, µM (series often up to 76.6 µM), for inactives: at the highest dose activity change, negative = inhibition, most hits filed as inhibitors. 0.093% of 390,000 active. AID 602179; further: on the % scale 0 is the no-effect control and ±100 the full control effect; nearly all actives have a fitted effect of over 65% in size
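IDH1-R132H (0.5 ug/mL dispensed) in pH 7.5 Tris buffer was preincubated 30 min with compound, then given a substrate mix of 0.016 mM NADPH and 2 mM alpha-KG for 80 min at room temperature; remaining NADPH was read by diaphorase/resazurin fluorescence.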
rTrxR1 inhibitor – rat TrxR1 inhibition; O89049; recombinant rTrxR1, NADPH fluorescence consumption, selenite substrate; Potency, µM (highest dose often 114 µM), for the others: at the top dose activity change, negative = inhibition, most hits filed as inhibitors; 1% of 390,000 active; AID 588453; further: on the % scale 0 is the no-effect control and ±100 the full control effect; nearly all actives have a fitted effect of over 65% in size
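Rat TrxR1 (90 nM in the dispensed reagent) was pre-reduced with 400 uM NADPH for 5 min at room temperature, then incubated with compound for 15 min. After 400 uM selenite was added, NADPH fluorescence (Ex 340/Em 450 nm) was followed for 8 min.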
Mito fusion act – blocks mitochondrial division or promotes mitochondrial fusion; 0.23% of 320,000 active; S. cerevisiae fusion-defective mutant growth rescue, CellTiterGlo 48 h; Potency, µM (top dose mostly 46.1 µM), for inactives: at the highest dose growth rescue (activation), actives largely listed as activators; further: % of control where 0% means no effect; nearly all actives have a fitted effect of over 45% in size
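Read-out: ATP-based luminescence (CellTiterGlo, 10 min ambient) reporting growth of fusion-defective ts yeast after 48 hours at 37C on glycerol/ethanol YPEG medium in the presence of compound.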
A549 tox-1 – counter-screen for Nrf2 inhibitors: cytotoxicity in A549 cells | Potency, µM (series often up to 46 µM), for the others: at the top dose activity change, negative = cytotoxicity, actives largely listed as inhibitors | 0.16% of 390,000 active | A549 ARE-Fluc cells, CellTiter-Fluor viability, 18-24 h | AID 504648; further: on the % scale 0 is the no-effect control and ±100 the full control effect
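A549 ARE-Fluc cells in 5% FBS OPTI-MEM, 5000 cells/well, rested 2 h then exposed to compounds in concentration-response for 18-24 h at 37 °C. Viability by CellTiter-Fluor fluorescence (Ex 405/Em 525) after 30 min; luciferase luminescence (BugLite, 15 min, RT) read afterwards.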
Nrf2 block – Nrf2 pathway inhibition | 2.1% of 360,000 active | Potency, µM (top dose mostly 46 µM), for inactives: at the top dose activity change, negative = inhibition, most hits filed as inhibitors | A549 ARE-Fluc reporter, luciferase luminescence, 18-24 h; further: on the % scale 0 is the no-effect control and ±100 the full control effect; nearly all actives have a fitted effect of over 60% in size
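In this cell-based qHTS, ARE-driven firefly luciferase in A549 cells reports Nrf2 activity; the luminescent signal after BugLite lysis is the measured value, with a prior CellTiter-Fluor read for cell health.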
FLuc counter 3 – firefly luciferase inhibition, Nrf2 hit validation; shares compounds with Nrf2 block; purified firefly luciferase, luminescence inhibition; Potency, µM (top dose mostly 57.5 µM), inactives show at the top dose activity change, negative = inhibition, usual class: inhibitors; 4% of 1,400 active; AID 720522; further: on the % scale 0 is the no-effect control and ±100 the full control effect; nearly all actives have a fitted effect of over 65% in size
A549 tox-2 – toxic to A549 ARE-Fluc cells in Nrf2 counterscreen; shares compounds with Nrf2 block; A549 ARE-Fluc cells, cytotoxicity counterscreen; Potency, µM (titrated, usually from 46.1 µM), without a hit: top-dose activity change, negative = cytotoxicity, most hits filed as inhibitors; 2% of 1,400 active;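 further: cells exposed to compounds for 18 to 24 hours; on the % scale 0 is the no-effect control and ±100 the full control effect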
Nrf2 ARE inh – reduces Nrf2 ARE reporter signal in A549 cells. shares compounds with Nrf2 block. A549 ARE-firefly luciferase reporter, luminescence. Potency, µM (series often up to 46.1 µM), inactives show top-dose activity change, negative = inhibition, actives largely listed as inhibitors. 74% of 1,400 active; further: on the % scale 0 is the no-effect control and ±100 the full control effect; nearly all actives have a fitted effect of over 65% in size
Starred values were filed as active, the others as inactive; ? = inconclusive; nt = no result shown; [ ] = another dose, or the depositor's remark. The call rests on the fitted dose curve; in most records, active means well fitted curve in the direction sought with a large enough effect; inconclusive means small, poorly fitted or top-dose-only effect, or another doubt; inactive means no such curve, though single readings can be large; an effect the other way counts as inactive or inconclusive. Potency means the concentration at half of the fitted maximal effect.

SMILES	TrxR1 substrate	mIDH1 inhibitor	rTrxR1 inhibitor	Mito fusion act	A549 tox-1	Nrf2 block	FLuc counter 3	A549 tox-2	Nrf2 ARE inh
N#CCc1ccc(NC(=O)c2ccc(CN3CCc4ccccc4C3)cc2)cc1	-2%	0%	3%	-2%	0%	5.2µM*	-15%	7%	?
COc1cc(Br)c(CC(=O)NO)cc1OC	3%	nt	11%	nt	nt	nt	nt	nt	nt
N#C/C(=C\c1ccc(-c2cc(Cl)ccc2Cl)o1)C(=O)Nc1cccc2ncccc12	21%[57.1 µM]	nt	?	-57%	nt	nt	nt	nt	nt
Cc1cc(C)c(C)c(S(=O)(=O)N2CCN(c3ncnc4ccccc34)CC2)c1C	31%	7%	60%	18µM*	-20%	9.2µM*	0%	-22%	9.2µM*
N#CN1CCC(NS(=O)(=O)c2ccc(F)cc2)CC1	nt	nt	nt	nt	-2%	?	nt	nt	nt
CC(C)(C)OC(=O)NCCCC[C@H](NC(=O)c1nc[nH]c1C(=O)NC(c1ccccc1)c1ccccc1)C(=O)OC(C)(C)C	-12%	-15%	6%	-1%	?	3.7µM*	0%	?	21µM*
Cc1ccc(S(=O)(=O)NCc2ccncc2)c(C)c1C	3%	-6%	29%	15%	-6%	1.5µM*	0%	-7%	6.5µM*
O=C(Nc1ccc(S(=O)(=O)N2CCCC2)cc1)c1ccc(CN2CCc3ccccc3C2)cc1	-7%	3%	-4%	15%	-7%	1.5µM*	0%	-16%	1.6µM*
O=C(N/N=C\c1ccc2c(c1)OCO2)c1ccco1	-13%	8%	-13%	-2%	-3%	?	nt	nt	nt
O=C1COc2ccc(C(=O)CSc3ccccc3C(=O)O)cc2N1	-5%	-7%	-15%	-2%	0%	-26%	nt	nt	nt
Cc1ccc(-c2noc(C3CCCN(S(=O)(=O)c4ccc5ccccc5c4)C3)n2)o1 (stereo unspecified)	9%	10%	-16%	11%	-4%	?	nt	nt	nt
CC(=O)c1ccc(N2CCN(S(=O)(=O)c3ccc4c(c3)CC(C)N4C(C)=O)CC2)cc1 (stereo unspecified)	-1%	-1%	10%	7%	-13%	5.8µM*	2.7µM*	-4%	6%
CN(C)c1ccc(/C=C/c2ccnc3c(O)ccc(O)c23)cc1	21%	nt	18%	nt	nt	nt	nt	nt	nt
COc1cc2c(cc1OC)C1O[C@](c3ccsc3)(C2)Oc2cc(-c3ccccc3)oc(=O)c21	nt	nt	nt	-4%[9.22 µM]	nt	nt	nt	nt	nt
COCC1CCN(C(=O)c2cc(COc3ccc4ncccc4c3)on2)CC1	-2%[57.1 µM]	-3%	18%[57.1 µM]	-2%	-27%	3.7µM*	-12%	-5%	7.3µM*
Cc1ccc(C(=O)c2cn(Cc3ccc(Cl)cc3)c3nc(C)ccc3c2=O)cc1	-1%	-9%	11%	?	-9%	?	nt	nt	nt
Cc1ccc(Cn2c(C)c3cnn(CC(=O)N4CCN(c5cc(C)ccc5C)CC4)c(=O)c3c2C)cc1	3%	0%	7%	nt	-17%	8.2µM*	4%	-23%	6.5µM*
COc1ccccc1CN1CC(C(=O)N(C)Cc2ccncc2C)CCC1=O (stereo unspecified)	8%	1%	9%	-1%	-3%	9%	nt	nt	nt
CN(Cc1ccc(F)cc1)C(=O)c1cccc(S(=O)(=O)NCc2ccccc2)c1	-4%[57.1 µM]	-10%	-1%[57.1 µM]	19%	-1%	?	nt	nt	nt
Cc1nnc(SCc2ccccc2)c2cc3sccc3n12	-9%	nt	6%	nt	15%	7%	nt	nt	nt
COc1ccc(C2Cc3ccccc3C(=O)N2Cc2ccccc2)cc1COc1ccc(NC(C)=O)cc1 (stereo unspecified)	nt	nt	nt	nt	-1%	-26%	nt	nt	nt
COc1ccccc1/C=C/c1cncc(/C=C/c2ccccc2OC)c1	-5%	nt	7%	nt	nt	nt	nt	nt	nt
CCCCOc1ccc(C(=O)NCCS(=O)(=O)N2CCN(c3ccccc3OC)CC2)cc1	7%[57.1 µM]	-1%	31%[57.1 µM]	nt	-16%	nt	nt	nt	nt
c1cc2[nH]snc2c2nc(C3CC3)nc12	1%	11%	3%	18%	-5%	7.3µM*	?	0%	13µM*
Cc1cccc(N2CCN(C(=O)CCNS(=O)(=O)c3ccc4c(c3)CCC(=O)N4)CC2)c1C	5%	7%	1%	-6%	nt	5.8µM*	1%	1%	?
SMILES	TrxR1 substrate	mIDH1 inhibitor	rTrxR1 inhibitor	Mito fusion act	A549 tox-1	Nrf2 block	FLuc counter 3	A549 tox-2	Nrf2 ARE inh
Cc1c(C(=O)O)c(O)cc2c1C(=O)c1c(O)c([C@H]3O[C@H](CO)[C@@H](O)[C@H](O)[C@H]3O)c(O)c(O)c1C2=O	-16%	nt	?	nt	nt	nt	nt	nt	nt
CC[N+]1(CC(=O)c2ccc(Cl)cc2)CCCCC1	7%	nt	23%	nt	nt	nt	nt	nt	nt
Cc1ccc(S(=O)(=O)n2nc(OC(=O)c3ccccc3C)cc2N)cc1	2%	3%	12%	1%	4%	5.8µM*	-13%	0%	2.3µM*
COc1ccc(CNc2cc(C)nc3ncnn23)c(OC)c1	3%	4%	-2%	-7%	-23%	1.6µM*	2%	-9%	?
Cc1c(/C=C/c2ccnc3ccccc23)ccc(N(C)C)c1C	-6%	nt	-6%[0.0914 µM]	nt	nt	nt	-21%	-16%	?
CNc1cc(C)c(C#N)c2nc3ccccc3n12	122%[57.1 µM]	13%	105%	2%	4%	-17%	nt	nt	nt
Oc1ccccc1C(Nc1nccs1)c1ccc2cccnc2c1O (stereo unspecified)	-2%	-1%	?	4%	?	5.8µM*	1%	-27%	13µM*
COc1ccc(-c2nc(CSCC(=O)N3CCN(c4ccccc4F)CC3)c(C)o2)cc1	2%	-1%	10%	nt	?	5.8µM*	-22%	-16%	9.2µM*
Cn1c(-c2ccc(S(=O)(=O)N3CCCC3)cc2)csc1=Nc1ccc(Cl)c(Cl)c1	11%	-3%	-8%	nt	-5%	3.3µM*	?	-13%	6.5µM*
Cc1ccc2oc(-c3cccc(NC(=O)c4sc5c([N+](=O)[O-])cccc5c4Cl)c3)nc2c1	10%[11.4 µM]	19%	16%	nt	-1%	9%	nt	nt	nt
COc1ccc(-c2cc3nc(-c4ccccc4)cc(N4CCC(O)CC4)n3n2)cc1	95%[57.1 µM]	9%	88%[57.1 µM]	?	-21%	?	nt	nt	nt
Cc1cc(NC(=O)N2CCC(CN3CCOCC3)CC2)ccc1Br	-8%	-10%	4%	nt	-6%	-3%	nt	nt	nt
COc1cccc2sc(N3CCN(C(=O)c4ccc([N+](=O)[O-])o4)CC3)nc12	-15%	7%	?	1%	-19%	?	nt	nt	nt
COc1ccc(C(=O)N(Cc2ccco2)Cc2ccco2)c(O)c1	nt	nt	nt	nt	7%	12%	nt	nt	nt
